Several values for one entry are separate records, joined by “and”; a condition that tells them apart may be missing. Equal entries are not always repeated. The campaign covered roughly 1,100 compounds. About 260 (24%) were called active. Not all results are given here. Values without a mark were called inactive.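 Rule for the calls: active = surface receptor percent response at or below 58%, roughly 3 SD from nonfluorescent compounds; inactive = the rest.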
The compounds below were run against Beta-2 adrenergic receptor (Homo sapiens) (UniProt P07550) (assay: agonist-driven loss of surface beta2AR – cell-based, FAP fluorogen, flow cytometry, single point, cherry pick 1, confirmation (AID 540358)). Conditions: Am2.2-beta2AR cells, at 10 µM, active compounds read low.
Chain of Beta-2 adrenergic receptor (Homo sapiens) (P07550 whole entry, looked up): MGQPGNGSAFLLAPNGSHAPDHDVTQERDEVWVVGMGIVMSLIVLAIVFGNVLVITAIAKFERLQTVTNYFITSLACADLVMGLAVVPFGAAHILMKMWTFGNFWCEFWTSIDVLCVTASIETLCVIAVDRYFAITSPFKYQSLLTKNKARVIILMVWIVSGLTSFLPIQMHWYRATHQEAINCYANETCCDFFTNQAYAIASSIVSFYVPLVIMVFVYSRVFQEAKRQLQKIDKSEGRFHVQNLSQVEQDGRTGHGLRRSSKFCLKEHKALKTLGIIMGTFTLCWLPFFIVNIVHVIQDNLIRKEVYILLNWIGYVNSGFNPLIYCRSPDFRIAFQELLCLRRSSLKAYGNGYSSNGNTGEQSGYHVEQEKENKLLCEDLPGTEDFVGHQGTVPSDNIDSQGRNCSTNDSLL

Question: Which percent response (surface receptor) does the source give for `O=C(NCCCn1ccnc1)C1CCCN(S(=O)(=O)c2cc(Cl)ccc2Cl)C1` (stereo unspecified) here?
Answer: 17.8% (active)

Question: Which percent response (surface receptor) does the source give for `COc1ccc(S(=O)(=O)N2CCCC(C(=O)Nc3ccc(NC(=O)c4ccccn4)cc3)C2)cc1` (stereo unspecified) here?
Answer: 44.1% (active)

Question: For `CSc1ccc(CNC(=O)c2ccc(NC(=O)C3=CSCCO3)cc2)cc1`, which percent response (surface receptor) is on record?
Answer: 17.5% (active)

Question: `O=C1C(=O)N(CC2COc3ccccc3O2)c2ccccc21` (stereo unspecified) was tested. Which percent response (surface receptor) did it give?
Answer: 95.3%

Question: `Cc1ccc(Cl)cc1NC(=O)CN1CCN(S(=O)(=O)N2CCOCC2)CC1` was tested. Which percent response (surface receptor) did it give?
Answer: 93.5%

Question: Which percent response (surface receptor) does the source give for `CC(=O)Nc1ccc(Nc2c3ccccc3nc3ccccc23)cc1` here?
Answer: 80.8%

Question: With `CCOc1ccccc1NC(=O)COc1ccc(S(=O)(=O)N2CCCC2)cc1` as the compound, how does the percent response (surface receptor) read?
Answer: 128%

Question: How did the percent response (surface receptor) turn out when `C=CCNC(=S)N/N=C/c1ccc(C)s1` was run?
Answer: 110%

Question: With `CCOc1ccccc1N1C(=O)CC(Sc2nccc(C)n2)C1=O` (stereo unspecified) as the compound, how does the percent response (surface receptor) read?
Answer: 106%

Question: How did the percent response (surface receptor) turn out when `CC(=O)c1ccc(NC(=O)c2ccc3c(Cl)c4c(nc3c2)CCCC4)cc1` was run?
Answer: 66.5%

Question: How did the percent response (surface receptor) turn out when `COc1cc(C#Cc2ccc3cc(CCCO)oc(=O)c3c2)cc(OC)c1` was run?
Answer: 68.2%

Question: `N#Cc1cccc(NC(=O)COC(=O)c2ccccc2C(=O)c2ccc(Cl)c([N+](=O)[O-])c2)c1` was tested. Which percent response (surface receptor) did it give?
Answer: 85.9%

Question: For `O=S(=O)(Nc1ccc2[nH]ncc2c1)c1ccccc1Cl`, which percent response (surface receptor) is on record?
Answer: 89.6%

Question: For `CC(=O)c1cccc(NC(=O)COc2ccc(S(=O)(=O)N3CCOCC3)cc2)c1`, which percent response (surface receptor) is on record?
Answer: 120%

Question: With `Cc1cc(S(=O)(=O)N2CCOCC2)ccc1OCC(=O)Nc1cccc(C(F)(F)F)c1` as the compound, how does the percent response (surface receptor) read?
Answer: 99%

Question: With `CSc1ccc(CCNC(=O)C2CCN(c3nnc(-n4cccc4)s3)CC2)cc1` as the compound, how does the percent response (surface receptor) read?
Answer: 60.9%

Question: For `OC(CNCc1ccc(Cl)c(Cl)c1)c1ccccc1` (stereo unspecified), which percent response (surface receptor) is on record?
Answer: 110%

Question: With `CCCN(CCc1ccccc1)C1CCc2c(O)cccc2C1` (stereo unspecified) as the compound, how does the percent response (surface receptor) read?
Answer: 111%

Question: `CCCOc1ccc(C(=O)C(CCC(CNCC)C(=O)c2ccc(OCCC)cc2)CNCC)cc1` (stereo unspecified) was tested. Which percent response (surface receptor) did it give?
Answer: 61%

Question: For `CCN1CCC2(CC1)N=C(c1ccc(F)cc1)C(=S)N2C(=O)c1ccc(C)cc1`, which percent response (surface receptor) is on record?
Answer: 92.8%

Question: How did the percent response (surface receptor) turn out when `COc1ccc(-n2nc3c(N4CCC(C(=O)NCc5ccccc5)CC4)nnc(C)c3c2C)cc1` was run?
Answer: 152%

Question: For `CCCCCCCCCCOC(=O)Cn1c(COc2ccc(C)cc2)[n+](C)c2ccccc21`, which percent response (surface receptor) is on record?
Answer: 108%

Question: `COc1ccc2c(c1OC)C(=O)OC2Nc1nc(-c2ccccc2)cs1` (stereo unspecified) was tested. Which percent response (surface receptor) did it give?
Answer: 99.6%

Question: `O=C(Nc1ccc2c(c1)OCCO2)C(c1ccc(F)cc1)N1CCCCC1` (stereo unspecified) was tested. Which percent response (surface receptor) did it give?
Answer: 112%

Question: For `COc1ccc(OC)c(S(=O)(=O)N(C)CC(=O)N2CCN(c3ccccc3)CC2)c1`, which percent response (surface receptor) is on record?
Answer: 88.9% and 123%

Question: Which percent response (surface receptor) does the source give for `Oc1ccc(N=Cc2sc3ccccc3c2Cl)cc1` here?
Answer: 101%

Question: With `Cc1ccc(Sc2cc(N3CCOCC3)nc(-c3ccccc3)n2)cc1` as the compound, how does the percent response (surface receptor) read?
Answer: 22.9% (active)

Question: Which percent response (surface receptor) does the source give for `O=C(C1CCN(c2nnc(-n3cccc3)s2)CC1)N1CCc2ccccc2C1` here?
Answer: 146%

Question: How did the percent response (surface receptor) turn out when `CCOC(=O)c1ccc(NC(=O)Cn2nnc(-c3ccc(C)cc3)n2)cc1` was run?
Answer: 12.3% (active) and 4.86% (active)

Question: Which percent response (surface receptor) does the source give for `CCOc1ccc(NC(=O)COc2ccc(S(=O)(=O)N3CCCC3)cc2)cc1` here?
Answer: 104%

Question: How did the percent response (surface receptor) turn out when `CC(=O)Nc1ccc(CN2CCC(Oc3ccc(C(=O)N4CCCC4)cc3)CC2)cc1` was run?
Answer: 104%

Question: Which percent response (surface receptor) does the source give for `Cc1ccc(OCC(=O)Nc2ccc(-c3nc4ncccc4o3)cc2)cc1` here?
Answer: 38.8% (active) and 23.3% (active)

Question: With `CC(CCc1ccccc1)NCC(O)c1cccc([N+](=O)[O-])c1` (stereo unspecified) as the compound, how does the percent response (surface receptor) read?
Answer: 119%

Question: For `COc1ccc(OC)c(NC(=O)c2sc3nc(C)cc(C)c3c2N)c1`, which percent response (surface receptor) is on record?
Answer: 34.7% (active)

Question: For `COc1ccc(-c2ccnc(SCC(=O)N3CCOCC3)n2)cc1`, which percent response (surface receptor) is on record?
Answer: 104%

Question: `COc1ccc(C(CCNCc2ccccc2F)c2ccc(F)cc2)cc1` (stereo unspecified) was tested. Which percent response (surface receptor) did it give?
Answer: 109%

— PubChem BioAssay AID540358 (NMMLSC, 2011)
